Screening results from PubChem BioAssay.
These entries were drawn from the full list.
aSyn UTR act – Activators via SNCA 5'UTR binding, MLPCN; activity score, % (tested at 7.5 µM), hits read low; alpha-synuclein 5'UTR reporter, activators screen; 300,000 compounds, 7.1% hits; AID 1814, 2009; in the data active means activity score below about -60%
Of the large screens only hits and unclear results are named; the others gave an inactive call.

O=C(Cc1ccccc1)c1ccc2c(c1)OCCO2	aSyn UTR act -107
COc1ccc(/C(C)=N/NC(=O)c2nc(C)cc(C)n2)cc1	aSyn UTR act -114.3
O=C(N/N=C\c1c(O)ccc2ccccc12)c1ccc(S(=O)(=O)N2CCCCC2)cc1	none
CCOc1ccc(NC(=O)N2CCC(c3ccc(C)cc3)C2)cc1 (stereo not given)	aSyn UTR act -67
O=C(c1cc(-c2ccc(Br)cc2)on1)N1CCCCCC1	aSyn UTR act -145
CC(=O)Nc1ccc(NC2=C/C(=N/S(=O)(=O)c3cccs3)c3ccccc3C2=O)cc1	none
COC(=O)c1c(NC(=O)/C=C/c2ccco2)sc2c1CCC2	aSyn UTR act -143
N/C(=N\N=C\c1ccc([N+](=O)[O-])cc1)c1nonc1N	aSyn UTR act -154
Cc1ccc(NC(=O)n2ncc3c(C)cccc32)c(C)c1	aSyn UTR act -108.1
O=C1CCN(Cc2ccccc2)CCN1CCSc1ccccc1	aSyn UTR act -78
COc1ccc([N+](=O)[O-])cc1Nc1c2ccccc2nc2ccccc12	none
CC(C)(C)C(=O)Nc1sc2c(c1C#N)CCCCC2	aSyn UTR act -78.0
C=CCOC(=O)C1=C(C)NC(SCC)=C(C#N)C1c1ccc(Cl)cc1 (stereo not given)	none
Cc1cc(Cl)cc2c(N=Nc3ccccc3C(=O)O)c(O)[nH]c12	aSyn UTR act -67.6
COc1ccc(NC(=O)N2CCCC(c3nc(-c4ccc(C(C)C)cc4)no3)C2)cc1 (stereo not given)	aSyn UTR act -163.5
N#C/C(=C(/O)c1cccc(F)c1)c1nc2ccccc2s1	aSyn UTR act -149
O=C(Nc1ccc2c(c1)OCCO2)c1cccnc1	aSyn UTR act -141
O=C(Nc1ccc(F)cc1F)c1cccc(C(=O)Nc2ccc(F)cc2F)n1	none
CCc1ccc(Nc2ncc3c(n2)CC(C)CC3=O)cc1 (stereo not given)	aSyn UTR act -135
C/C(=N\OC(=O)c1ccc(F)cc1)c1sc(-c2ccccc2)nc1C	aSyn UTR act -158
CS(=O)Cc1cc(Sc2ccccc2)nc(-c2cccnc2)n1 (stereo not given)	aSyn UTR act -66
CC(C)c1ccc(NC(=O)C2CC3CCC2C3)cc1 (stereo not given)	aSyn UTR act -197.0
Cc1ccc(-c2noc(COc3ccccc3C)n2)cc1	aSyn UTR act -86
Cc1csc(NC(=O)Nc2ccc(Cl)cc2)n1	aSyn UTR act -114.8
Cc1ccc(NC(=O)C2COc3ccccc3O2)nc1 (stereo not given)	aSyn UTR act -105.6
O=C(/C=C\c1ccco1)c1ccc(NC(=O)c2ccco2)cc1	aSyn UTR act -143.4
O=C(Nc1cccnc1)c1cn(-c2ccccc2)nc1-c1cccs1	aSyn UTR act -84
CCN(CC)c1ccc(/C=N/NC(=O)Nc2nonc2N)cc1	aSyn UTR act -78
Nc1n[nH]c(N)c1N=Nc1ccc2c(c1)OCO2	aSyn UTR act -228.7
Cn1nnnc1SCc1ccc(C(=O)Nc2ccc(Br)cc2)cc1	aSyn UTR act -186
c1ccc2[nH]c(SCc3cscn3)nc2c1	aSyn UTR act -104
O=C(/C=C/c1ccco1)Oc1cc(Br)cc(/C=N/NC(=O)c2ccccc2O)c1	none
c1ccc(N2OCC3Cn4c(nc5ccccc54)C32)cc1 (stereo not given)	aSyn UTR act -64
Cc1ccc(-c2noc(CN3CCC(C(N)=O)CC3)n2)cc1	aSyn UTR act -86.0
CN(C)c1ccc(C(=O)c2ccccc2)cc1	aSyn UTR act -119.0
CC(C)(C)c1ccc(-c2nnc(N)o2)cc1	aSyn UTR act -154
O=C(N/N=C/c1ccc([N+](=O)[O-])o1)c1cc(-c2ccncc2)nc2ccccc12	aSyn UTR act -67
COc1cc(NC(=O)CC(C)C)ccc1NC(=O)c1ccco1	aSyn UTR act -119.1
CCOc1ccc(-c2cc(C(=O)N3CCC(C)CC3)c3ccccc3n2)cc1	aSyn UTR act -128
O=C(Nc1ccc2c(c1)OCCO2)N1CCN(c2ccc(F)cc2)CC1	aSyn UTR act -87.9
Cc1ccc(S(=O)(=O)Nc2cccc3cccnc23)c([N+](=O)[O-])c1	none
Cc1cccc(NC(=S)NNC(=O)c2sccc2C)c1	aSyn UTR act -134
COc1ccccc1-c1nnc(SCC(=O)N2CCOCC2)o1	aSyn UTR act -85
Clc1ccc(-n2ncc3c(NCc4cccs4)ncnc32)cc1	aSyn UTR act -249
Cc1cc(NC(=O)CCCS(=O)(=O)c2nc(-c3cccs3)cc(C(F)(F)F)n2)no1	aSyn UTR act -91.9
CN(C)c1ccc(NC(=S)NC23CC4CC(CC(C4)C2)C3)cc1	aSyn UTR act -129
Cc1csc(NC(=O)c2sc3nc(-c4cccs4)ccc3c2N)n1	aSyn UTR act -228
Cc1ccc(N2CCN(c3ccc(NCc4nc5ccccc5n4C)cc3)CC2)cc1	aSyn UTR act -89
Cc1c(/C=C/C(=O)c2ccc(O)cc2)cnn1C	aSyn UTR act -146
CCCNC(=O)c1ccc(-c2nc3ccccc3s2)s1	none
COc1ccc(NC(=O)CSCc2ccccc2C)cc1	aSyn UTR act -90.3
COc1ccc(C2=NN(S(C)(=O)=O)C(c3cccs3)C2)cc1OC (stereo not given)	aSyn UTR act -115
Cc1nc(NCc2ccccc2)sc1C(=O)Nc1ccccc1	aSyn UTR act -148
O=C(Nc1ccc(NC(=O)C2CC2)cc1)c1cccs1	aSyn UTR act -168.6
Cn1c(CNc2ccc(Cl)cc2)nc2ccccc21	aSyn UTR act -176
Cc1nc(-c2ccc(NC(=O)CC(C)C)cc2)cs1	aSyn UTR act -143
COc1ccc(N(C(=O)c2cnccn2)C(C(=O)NCc2ccccc2)c2ccc(O)cc2)cc1 (stereo not given)	aSyn UTR act -75.9
CCC1CCCCN1C(=O)c1ccc(OC2CCN(C(=O)CCOC)CC2)cc1 (stereo not given)	aSyn UTR act -82
Clc1ccc(-c2cn3c(n2)CCC3)cc1	aSyn UTR act -192
CC(NC(=O)CCc1nnc(-c2ccc(-c3ccccc3)cc2)o1)c1nccs1 (stereo not given)	none
Brc1ccc(CNc2ccc3ncccc3c2)cc1	aSyn UTR act -194
c1ccn2c(SCc3ccc4c(c3)OCO4)nnc2c1	aSyn UTR act -93.0
O=C(Nc1ccc(F)cc1)N1CCc2ccccc2C1	aSyn UTR act -202.7
Nc1[nH]ncc1N=Nc1ccc(Cl)cc1	aSyn UTR act -89
COc1ccc(C(=O)NCCC2=CCCCC2)cc1OC1CCN(C(C)C)CC1	aSyn UTR act -74
CC(C)CCNC(=O)C(=O)Nc1ccc2c(c1)N(S(=O)(=O)c1cccs1)CCC2	aSyn UTR act -73
CC(C)C(O)C1CCN(Cc2nc(-c3cccs3)no2)CC1 (stereo not given)	aSyn UTR act -107.7
Cn1c(NCc2c[nH]c3ccccc23)nc2ccccc21	aSyn UTR act -98
O=C(NNC(=S)Nc1ccccc1)Nc1ccccc1	aSyn UTR act -92
C/C(=N\OC(=O)c1ccc(Cl)cc1)c1sc(-c2ccccc2)nc1C	aSyn UTR act -124
O=C(Nc1nc2ccccc2[nH]1)c1ccc(F)c(S(=O)(=O)N2CCOCC2)c1	aSyn UTR act -99
Cc1cc(-c2csc(NC(=O)c3cccc(S(=O)(=O)N(C)C)c3)n2)c(C)n1-c1ccccc1	aSyn UTR act -83
CCN(CC)CCOC(=O)c1ccc(NC(=O)CCCN2C(=O)S/C(=C/c3ccc(OC)cc3)C2=S)cc1	none
Cc1ccc(NC(=O)/C(C#N)=C/c2ccc(C)s2)c(C)c1	aSyn UTR act -92
COc1ccc(C2=Nc3ccccc3OC2)cc1	aSyn UTR act -189
COc1cccc(C(=O)N/N=C(/c2ccccc2)c2ccccn2)c1	none
O=C(CSc1ccccc1)Nc1nc2ccccc2[nH]1	aSyn UTR act -132.0
COCCSc1nnc(NC(=O)c2ccc3c(c2)OCO3)s1	aSyn UTR act -118
Cc1ccc(C2CCN(C(=O)Nc3ccc(F)cc3)C2)cc1 (stereo not given)	aSyn UTR act -125.2
O=C(Cc1cccs1)Nc1nnc(-c2ccccc2)s1	aSyn UTR act -211
Cc1ccc(C)c(OCC(=O)Nc2cc(C)on2)c1	aSyn UTR act -80
Cc1cc(C(=O)CNCc2ccco2)c(C)n1-c1ccc(F)cc1	aSyn UTR act -106
COC(=O)Cn1c(=NC(=O)c2ccc(Cl)s2)sc2cc(C)ccc21	aSyn UTR act -184
Cc1ccc(C(=O)Nc2ccc3ncccc3c2)cc1	none
COC(=O)c1ccc(S(=O)(=O)N2CCc3ccccc32)cc1	aSyn UTR act -95.5
COc1ccc(OC)c(/C=C/C(=O)c2ccc3c(c2)OCCO3)c1	aSyn UTR act -155.8
N#C/C(=C\c1cc([N+](=O)[O-])c(N2CCOCC2)cc1N1CCOCC1)c1nc2ccccc2[nH]1	aSyn UTR act -92
